Here are results for 40 sequences from the OligoGym collection.
Also: reference of the scale not given here.

The target in the first test is CHEK1. The test is described as follows: pooled miR-30 sensor sort-seq; sequence = guide strand. The following applies: shRNA.
In turn, TTCCACAGGACCAAACATCAAC yielded a sensor-assay potency score (higher = more potent) of -1.04.
The sequence TTAATCTTCAGGAAGTGTCTCT displayed a sensor-assay potency score (higher = more potent) of 0.552.
Still for that read-out and setting: the result for TGATATAGTAACCTGATTCATA reads -0.794.
On the same count and under the same terms, the result for TATCCCATAAGGAAAGACCTGT reads -0.371; that for TTCTGGTTTAATATCCCTGTGA, -0.58.
Sequence TTTTCTTCCATTGATAGCCCAA yielded a sensor-assay potency score (higher = more potent) of -0.419.
Regarding TAAAGAATCGTGTCATTCTTTT, the sensor-assay potency score (higher = more potent) is -0.659.
Still for that read-out and setting: to TTTGTTGTACCATCTATCTTTT belongs -0.765; to TATTTTATCATCCATTTCTAAC, -1.06.
In turn, TTCAGGAACTACTATTTGCAGT had a sensor-assay potency score (higher = more potent) of -0.581.
Still for that read-out and setting: to TAACCTGATTCATACAACTTTT belongs -1.09; to TGTCTCTTGAACTCCAATCCAT, -0.483; to TTGTCTGCATCCAATTTGGTAA, -1.02.
In turn, TTCTTCACTAGAAGCACTGTTT had a sensor-assay potency score (higher = more potent) of 0.0317.
Same read-out and setting: to TTTGGTAAAGAATCGTGTCATT belongs -0.878; to TAACTGACTATTCAAAAGCATA, -1.68.
Still for that read-out and setting: to TTGTTGATATAGTAACCTGATT belongs -1.22.
Still for that read-out and setting: the result for TTTTCTGGTTTAATATCCCTGT reads 0.0757.

The next test has as its target CHI3L1. The description is as above. Particulars: shRNA.
For the sequence TCTGTCAGGACTTGCATCCTCC, the sensor-assay potency score (higher = more potent) was -0.579.
On the same count and under the same terms, the result for TTTGTATGCAGAGCAGCACTGG reads -1.09.
The sequence AAATCGTAGGTCATGATGCTAA gave a sensor-assay potency score (higher = more potent) of -0.871.
On the same count and under the same terms, the result for TTGGCAATGTCATAGCTGCTGT reads -0.359.
Still for that read-out and setting: to TTGAGCATGCCGTAGAGCGTCA belongs -0.951; to TTGAGTGTGTTGAGCATGCCGT, -0.388.
Still for that read-out and setting: the result for TTCAGGTACTGCACCTTGCTTT reads -0.412; that for TTTGTCTCTCCGTCCAGGGTAG, -0.776; that for TTGCTTTTGACGCTTTCCTGGT, -0.698.
TGAATCTGTCAGGACTTGCATC returned a sensor-assay potency score (higher = more potent) of -0.763.
The same measure, in the same setting: to TAGTCAGTGTTGCTGAATCTGT belongs -1.28; to TTGTATGCAGAGCAGCACTGGA, -1.21.
Same read-out and setting: the result for ATAATTAGTATGGTCACTGTGT reads -0.0223; that for TAGAGCGTCACATCATTCCACT, -0.926; that for TATCTTGGCAATGTCATAGCTG, 0.682.
Still for that read-out and setting: to TATATTGGCAAAGCTGTAGATG belongs -1.02.
Sequence TTTCCTGGTCGTCGTATCCTAC returned a sensor-assay potency score (higher = more potent) of -0.76.
TTGCATCCTCCTGACCTCGGAA gave a sensor-assay potency score (higher = more potent) of -0.718.
The same measure, in the same setting: to TTCATTTCCTTGATTAGGGTGG belongs 0.13; to TAGCAGACCAGTTTGTATGCAG, 0.269; to TTGGAAAATCTTTGAGACCCAA, -0.569.
ATCTTGGCAATGTCATAGCTGC registered a sensor-assay potency score (higher = more potent) of -1.04.
